# This is a sample that favours compounds with a hit; in the whole collection about 17% have one here.
# HepG2 tox: kills HepG2 cells in TGF-b inhibitor counter-screen. Potency, µM (top dose mostly 46.1 µM), without a hit: top-dose activity change, negative = cytotoxicity, actives largely listed as cytotoxic. HepG2 CAGA-GFP viability, ATP luminescence, 18 h. actives 0.76% (n = 410,000). AID 588856
#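 HepG2 CAGA-GFP cells (1000/well, DMEM with 1% FBS) received compound, then TGF-beta at 500 pg/mL final, and were incubated 18 hours at 37 degrees C. Viability was read by CellTiter-Glo luminescence. Media-only wells were set as complete cell-killing and DMSO as no toxicity.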
# DT40 TDP1 no CPT: qHTS for Inhibitors of human tyrosyl-DNA phosphodiesterase 1 (TDP1): qHTS in cells in absence of CPT; DT40 Tdp1-/- hTDP1 cells, no CPT, ATP luminescence, 48 h; Potency, µM (top dose mostly 46.2 µM), without a hit: at the highest dose activity change, negative = growth inhibition, most hits filed as inhibitors; actives 15% (n = 420,000); AID 686978, 2013; further: on the % scale 0 is the no-effect control and ±100 the full control effect; nearly all actives have a fitted effect of over 55% in size
#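 Luminescent ATP content (CellTiter-Glo) served as the growth readout. Knockout chicken DT40 cells expressing human TDP1 were exposed to compounds without camptothecin for a minimum 48 hr at 37 °C.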
# HT1080 IDH1KD tx: HT-1080 IDH1 knockdown cell toxicity (counter line); actives 2% (n = 360,000); Potency, µM (doses to about 46.1 µM), inactives show top-dose activity, negative = toxicity, most hits filed as cytotoxic; HT-1080 IDH1 knockdown viability, ATP luminescence, 48 h; AID 686971;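 further: 0% = DMSO wells and -100% = cell-free medium wells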
#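 Cytotoxicity counter-line: IDH1KD HT-1080, 48 h, CellTiter-Glo. Curves classed by r2, magnitude and activity.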
# DT40 TDP1 CPT: growth inhibition of DT40 Tdp1-/-;hTDP1 cells with camptothecin (screen for TDP1 inhibitors); chicken DT40 Tdp1-/-;hTDP1 cells + 20 nM CPT, ATP luminescence, 48 h; Potency, µM (top dose mostly 46.2 µM), without a hit: at the top dose activity change, negative = growth inhibition, most hits filed as inhibitors; actives 12% (n = 420,000); AID 686979; further: on the % scale 0 is the no-effect control and ±100 the full control effect; nearly all actives have a fitted effect of over 55% in size
#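 Chicken DT40 Tdp1-/- cells complemented with human TDP1, 400 cells/well, exposed to compounds plus 20 nM camptothecin for at least 48 h at 37 C; viability read as ATP content by CellTiter-Glo luminescence.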
# HT1080-NT tox: kills 2HG-producing HT-1080-NT fibrosarcoma cells | HT-1080-NT fibrosarcoma viability, CellTiter-Glo ATP luminescence, 48 h | Potency, µM (highest dose often 46.1 µM), without a hit: at the highest dose activity, negative = less viability, actives largely listed as cytotoxic | actives 1.6% (n = 360,000);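 further: NT is the 2HG producing partner of a matched IDH1 knockdown line; 0% = DMSO-treated cells and -100% = media-only wells without cells; nearly all actives have a fitted effect of over 55% in size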
#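 Toxicity toward the 2HG-producing NT line was scored as %Activity, normalised to DMSO and no-cell wells, from CellTiter-Glo luminescence after 48 hours' treatment.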
# TGFb inhibitor: TGF-b pathway inhibition; Potency, µM (doses to about 46.1 µM), without a hit: top-dose activity, negative = inhibition, usual class: inhibitors; HepG2 CAGA-GFP TGF-b/SMAD3 reporter, GFP fluorescence, 18 h; TGF-beta stimulated, 500 pg/mL final; actives 1.2% (n = 410,000); further: on the % scale 0 is the no-effect control and ±100 the full control effect; nearly all actives have a fitted effect of over 65% in size
#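 Smad-responsive CAGA-GFP expression was quantified in HEPG2 cells exposed to compounds and 500 pg/mL final TGF-beta for 18 h at 37 degrees C; unstimulated wells defined full inhibition.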
# * = called active by the depositor; ? = inconclusive; nt = not tested or not shown; [ ] = remark or other dose. The call rests on the fitted dose curve; in most records, active means well fitted curve in the direction sought with a large enough effect; inconclusive means small, poorly fitted or top-dose-only effect, or another doubt; inactive means no such curve, though single readings can be large; an effect the other way counts as inactive or inconclusive. Potency means the concentration at half of the fitted maximal effect.
SMILES,HepG2 tox,DT40 TDP1 no CPT,HT1080 IDH1KD tx,DT40 TDP1 CPT,HT1080-NT tox,TGFb inhibitor
COc1cccc(C(O)c2nc(-c3cccc(F)c3)cs2)c1 (stereo not drawn),-18.1%,?,-22.7%,?,-23.0%,-14.6%
O=C1COc2ccc(S(=O)(=O)N3CCN(c4cccc(Cl)c4)CC3)cc2N1,-17.8%,-18.1%,-1.1%,-9.0%,1.0%,-9.8%
COc1ccc(/C=N/NC(=O)c2ccc3ccccc3c2)cc1OS(=O)(=O)c1ccc(NC(C)=O)cc1,-3.1%,3.66µM*,?,4.61µM*,6.31µM*,?
CN(CC(=O)Nc1cccnc1)S(=O)(=O)c1ccccc1,11.9%,-7.8%,6.9%,-24.4%,28.7%,5.4%
Cc1oc(-c2nc3ccccc3n2C)cc1C(=O)c1ccccc1,-48.3%,20.6µM*,?,16.4µM*,?,-0.9%
Cc1ncc(CO)c2cc(C(=O)Nc3ccccc3Cl)c(=Nc3cccc(C(N)=O)c3)oc12,0.1%,-3.8%,0.0%,-14.2%,0.6%,-2.7%
COc1cccc(N(CC(=O)N2CCN(C)CC2)S(=O)(=O)c2ccc(C)cc2)c1,2.4%,-9.9%,10.4%,-8.4%,3.9%,-11.9%
CCC(=O)c1cc(-c2nc3ccccc3n2C)n(C)c1,4.3%,-7.8%,16.5%,1.9%,?,-13.1%
CCc1sc(N(C(=O)Cc2ccccc2)c2ccccc2F)nc1-c1ccc(C)cc1,-4.1%,16.4µM*,10.5%,?,4.1%,10.4%
NC(COCc1ccccc1)c1csc(NC(=O)Nc2cccc(Cl)c2)n1 (stereo not drawn),-112.1%,?,?,23.1µM*,?,?
NC(=O)N/N=C/c1cc(Br)ccc1OC(=O)c1ccccc1,-8.9%,0.1%,-0.4%,-15.8%,-10.8%,-7.1%
Cc1nc2c(F)c(F)c(C(F)(F)F)c(F)c2[nH]1,-29.8%,20.6µM*,?,?,-25.6%,-9.0%
CCOC(=O)/C=C/c1ccc2c(c1)S(=O)(=O)N(Cc1ccc(OC)cc1)[C@H]2CC(=O)OCC,-7.1%,12.6µM*,-4.2%,20.6µM*,2.2%,-24.2%
COc1ccc(C(=O)NC(=S)Nc2ccccc2N2CCOCC2)cc1[N+](=O)[O-],8.4%,16.4µM*,-14.7%,16.4µM*,-10.6%,0.0%
OCC1(CCc2ccccc2)CCN(C/C=C/c2ccccc2)CC1,-32.2%,-23.0%,-2.1%,-29.7%,-5.2%,-4.0%
COC(=O)c1ccc(OCC(O)CN2CCc3cc(OC)c(OC)cc3C2c2ccccc2)cc1 (stereo not drawn),-5.7%,5.8µM*,16.4µM*,5.8µM*,?,?
CCOC(=O)CCNC(=O)c1ccc2nc(C3CCCCC3)oc2c1,-0.6%,-10.8%,6.0%,-26.9%,10.0%,-1.6%
Fc1ccc2nc(Nc3nc4cc5c(cc4s3)OCCO5)sc2c1,-16.8%,?,?,16.4µM*,-12.4%,?
NC(=O)[C@H]1CC2(CC(c3cccc(NC(=O)CC(c4ccccc4)c4ccccc4)c3)=NO2)CN1C(=O)c1ccccc1C(=O)c1ccccc1 (stereo partly drawn),-1.9%,?,-0.8%,13µM*,-3.4%,-16.0%
CCOC(=O)C1CCCN(C(=O)c2sc3nc(-c4ccccc4)cn3c2C)C1 (stereo not drawn),1.7%,?,3.4%,?,4.1%,-13.7%
O=C(CN1C(=O)C2(SCC(=O)N2c2cccc(Cl)c2)c2ccccc21)NCCc1ccccc1 (stereo not drawn),-19.9%,?,nt,?,nt,11.2µM*
O=C(NNc1ccccc1)OCc1ccccc1,-10.7%,?,3.26µM*,?,?,0.2%
COc1ccccc1/C=C/C=N/n1c(-c2ccc(F)cc2)n[nH]c1=S,17.5%,-25.8%,-12.8%,?,-20.5%,-3.5%
O=c1ccc(-c2ccccc2)nn1Cc1ccc(F)cc1Cl,-37.4%,?,?,?,-18.6%,?
O=[N+]([O-])c1cncc([N+](=O)[O-])c1Nc1cccc(O)c1,-29.4%,4.11µM*,-15.5%,5.17µM*,-21.8%,?
SMILES,HepG2 tox,DT40 TDP1 no CPT,HT1080 IDH1KD tx,DT40 TDP1 CPT,HT1080-NT tox,TGFb inhibitor
Cc1cccc(C)c1NC(=O)Cn1nc(C)c2sc3ccccc3c2c1=O,3.5%,?,nt,?,nt,13.3%
COc1ccc(/C=N/NC(=O)C2COc3ccccc3O2)cc1OC (stereo not drawn),4.4%,9.8%,1.9%,11.6%,-0.4%,-17.8%
Cc1ccc(NC(=O)c2sc(Cl)nc2C)c(C)c1,44.3%,2.8%,14.5%,3.7%,13.9%,2.8%
O=C(Nc1ccc2oc(-c3cccnc3)nc2c1)c1ccc(-c2ccccc2OC(F)(F)F)o1,-11.3%,9.2µM*,nt,10.3µM*,nt,?
COc1ccc(OC)c(S(=O)(=O)NC2CC(=O)N(c3cccc(F)c3)C2)c1 (stereo not drawn),6.1%,?,4.1%,-3.6%,3.0%,0.7%
Cc1nc2sc(C(=O)NCc3ccc(Cl)cc3)c(NC(=O)c3ccccc3)c2c(C)c1C,-31.6%,?,nt,13µM*,nt,?
C=CCOC(=O)C1=C(C)NC(=S)C(C#N)(CC=C)C1c1ccccc1Cl (stereo not drawn),-37.6%,?,8.2%,?,-0.4%,11.2µM*
CC1CCCN(C(=O)c2ccc3c(=O)n4nc(Nc5ccccc5)sc4nc3c2)C1 (stereo not drawn),0.2%,?,-14.0%,-41.4%,-5.3%,-2.6%
Cc1nc(Nc2ccccc2)c2oc3ccc(Cl)cc3c2n1,-39.7%,23.1µM*,?,?,?,?
O=C(NC1CCCCCC1)c1c(O)nc2sccn2c1=O,-35.5%,14.6µM*,?,16.4µM*,-10.0%,-3.3%
c1cnc2ccc3c(c2c1)COCO3,-3.0%,-12.9%,-4.2%,-22.3%,-4.3%,-8.1%
Cn1c(-c2ccccc2)cnc1SCC(=O)NCc1ccco1,-13.7%,-21.1%,1.2%[9.24 µM],-26.2%,-6.6%,-1.1%
CCOC(=O)[C@@H]1[C@H]2COc3ccccc3[C@H]2N2C(=O)N(c3ccc(C(F)(F)F)cc3)C(=O)[C@]12C,-33.5%,14.6µM*,-4.0%,18.4µM*,-3.1%,?
O=c1cc(-c2ccccc2)nc(SCc2nc(-c3ccc(Cl)cc3)no2)[nH]1,6.7%,-7.5%,nt,-10.8%,nt,2.0%
CCOc1ccc(NC(=O)Cn2cc(C(=O)c3ccc(C)c(C)c3)c(=O)c3cc4c(cc32)OCCO4)cc1,-10.4%,-17.3%,nt,-10.2%,nt,6.1%
Cc1ccc(NC(CNS(=O)(=O)c2ccc(Cl)cc2)c2ccccc2)cc1 (stereo not drawn),-82.7%,23.1µM*,?,20.6µM*,?,?

# Source: PubChem BioAssay
